From PubChem BioAssay (EPA / NIEHS)
Results filed as inconclusive are left out. Calls of active or inactive are those of the source. How the source made its calls, unless noted: active means hit-call score of the fitted dose curve at least 0.9, where 1 is the maximum; inactive means score below 0.9.

Columns and labels:
[1] = ACEA_ER_80hr: ACEA Biosciences xCELLigence Real-Time Cell Analysis on Estrogen Receptor Agonism for Proliferation (AID 2282667; active means hit-call score of the fitted dose curve at least 0.9, where 1 is the maximum); conditions: T47D proliferation, impedance (xCELLigence), 80 h
In short: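 T-47D cells monitored by electrical impedance (xCELLigence) with compound present throughout; 80 h timepoint, positive-direction fitting versus DMSO. Eight-point 1:4 dilutions from 100 uM final, duplicate plates.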

[2] = ATG_CRE_CIS: Attagene CIS-FACTORIAL HepG2 Assay for human cAMP Responsive Element (CRE) binding protein 3 (AID 2282926); conditions: HepG2 CRE cis-reporter, Attagene multiplexed mRNA; actives raise or lower the signal
In short: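 Induced reporter mRNA from a CRE cis element, measured in HepG2 among many multiplexed units at 24 h. Detection used RT-PCR plus capillary electrophoresis of fluorescent fragments; DMSO served as negative control.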

[3] = biological target: CCAAT/enhancer-binding protein beta (Homo sapiens) (UniProt P17676); assay: ATG_C_EBP_CIS: Attagene CIS-FACTORIAL HepG2 Assay for human CCAAT/Enhancer Binding Protein (C/EBP) beta (AID 2282927); conditions: HepG2 Attagene cis-factorial transcription factor reporter; actives raise or lower the signal
Chain of CCAAT/enhancer-binding protein beta (Homo sapiens) (P17676 whole entry, looked up): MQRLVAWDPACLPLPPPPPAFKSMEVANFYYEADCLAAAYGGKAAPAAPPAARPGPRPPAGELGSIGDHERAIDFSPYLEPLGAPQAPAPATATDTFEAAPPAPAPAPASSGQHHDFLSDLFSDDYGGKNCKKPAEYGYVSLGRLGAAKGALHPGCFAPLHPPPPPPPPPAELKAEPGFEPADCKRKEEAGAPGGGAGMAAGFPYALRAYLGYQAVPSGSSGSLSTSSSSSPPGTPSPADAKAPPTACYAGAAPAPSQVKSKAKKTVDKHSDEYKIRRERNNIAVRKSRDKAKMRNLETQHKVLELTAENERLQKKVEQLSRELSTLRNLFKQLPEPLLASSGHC
In short: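 HepG2, transient MRTU transfection, 24 h treatment. RT-PCR plus CE fluorescence; DMSO negative control, bidirectional fit.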

[4] = ATG_CMV_CIS: Attagene CIS-FACTORIAL HepG2 Assay for human CMV (Internal Marker) (AID 2282928); conditions: HepG2 CMV promoter reporter, transcription factor profiling; actives raise or lower the signal;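 further: endpoint acts as a background internal control marker rather than a target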
In short: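 Reporter transcripts from transfected HepG2 cells are isolated after 24 h of chemical dosing, reverse-transcribed and amplified. Fragments labeled with 6-FAM are cut with HpaI and quantified by capillary electrophoresis; DMSO defines baseline.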

[5] = ATG_DR4_LXR_CIS: Attagene CIS-FACTORIAL HepG2 Assay for human Liver X Receptor (LXR), DR4 submotif (AID 2282929); conditions: HepG2 Attagene DR4 cis-reporter, mRNA transcription; actives raise or lower the signal
In short: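 After transient transfection with multiplexed cis-promoter reporter units, HepG2 cells received test chemicals for 24 h. Reporter mRNA induction, detected by fluorescence after RT-PCR and capillary electrophoresis, was scored relative to DMSO.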

[6] = biological target: Aryl hydrocarbon receptor (Homo sapiens) (UniProt P35869); assay: ATG_Ahr_CIS: Attagene CIS-FACTORIAL HepG2 Assay for human Aryl Hydrocarbon Receptor (Ahr) (AID 2282930); conditions: HepG2 AhR cis-factorial reporter transcription; actives raise or lower the signal
Chain of Aryl hydrocarbon receptor (Homo sapiens) (P35869 whole entry, looked up): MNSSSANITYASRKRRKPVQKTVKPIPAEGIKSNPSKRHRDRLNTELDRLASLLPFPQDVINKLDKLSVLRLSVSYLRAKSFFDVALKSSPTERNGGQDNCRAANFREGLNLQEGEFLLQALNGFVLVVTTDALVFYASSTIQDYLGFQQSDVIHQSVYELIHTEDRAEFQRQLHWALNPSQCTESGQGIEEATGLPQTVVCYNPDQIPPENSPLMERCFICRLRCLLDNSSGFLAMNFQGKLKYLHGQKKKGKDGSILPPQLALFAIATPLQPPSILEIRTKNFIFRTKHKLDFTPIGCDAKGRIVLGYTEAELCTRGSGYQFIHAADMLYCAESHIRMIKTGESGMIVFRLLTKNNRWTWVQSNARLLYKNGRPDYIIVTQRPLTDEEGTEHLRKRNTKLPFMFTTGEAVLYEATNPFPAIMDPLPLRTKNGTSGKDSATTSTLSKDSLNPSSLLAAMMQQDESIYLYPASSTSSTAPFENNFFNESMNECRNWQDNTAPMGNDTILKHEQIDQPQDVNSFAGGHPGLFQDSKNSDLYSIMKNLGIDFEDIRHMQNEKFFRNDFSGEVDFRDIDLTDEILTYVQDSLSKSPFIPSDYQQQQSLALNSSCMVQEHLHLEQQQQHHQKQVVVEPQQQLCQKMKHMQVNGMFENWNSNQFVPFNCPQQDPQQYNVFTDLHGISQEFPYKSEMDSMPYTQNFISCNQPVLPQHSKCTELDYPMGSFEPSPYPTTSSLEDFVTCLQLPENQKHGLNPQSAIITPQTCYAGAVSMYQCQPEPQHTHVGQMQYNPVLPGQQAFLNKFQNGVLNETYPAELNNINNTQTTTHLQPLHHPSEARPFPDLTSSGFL
In short: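 Endogenous factor activity is tracked through cis-promoter reporter units transfected into HepG2 cells. Transcript levels at 24 h are read by fluorescent RT-PCR and capillary electrophoresis, with activity in either direction scored relative to DMSO.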

[7] = ATG_AP_1_CIS: Attagene CIS-FACTORIAL HepG2 Assay for human Activator Protein 1 (AP-1) (AID 2282931); conditions: HepG2 Attagene cis-factorial AP-1 reporter mRNA; actives raise or lower the signal
In short: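 After 24 h incubation with test chemical, RNA from transfected HepG2 cells was reverse-transcribed, amplified, fluorescently labelled and digested before capillary electrophoresis. Reporters were driven by cis-regulatory promoters; activity fitted bidirectionally versus DMSO.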

[8] = ATG_AP_2_CIS: Attagene CIS-FACTORIAL HepG2 Assay for human Activator Protein 2 (AP-2) (AID 2282932); conditions: HepG2 AP-2 cis-reporter, Attagene transcription factor profiling; actives raise or lower the signal
In short: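 Read-out: fluorescent reporter mRNA via RT-PCR and capillary electrophoresis, 24 h post-dose in transiently transfected HepG2. Endogenous factors drive cis-promoter reporters; gain or loss of signal fitted bidirectionally against DMSO.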

[9] = ATG_BRE_CIS: Attagene CIS-FACTORIAL HepG2 Assay for human Bone Morphogenetic Protein (BMP) Response Element (BRE) (AID 2282933); conditions: HepG2 BMP response element reporter, Attagene transcription factor profiling; actives raise or lower the signal
In short: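 Fluorescence-labelled reporter cDNA fragments, separated by capillary electrophoresis, gave the signal for this component of a 52-readout multiplex. HepG2 cells were transfected, exposed to chemicals for 24 h, and compared with DMSO using bidirectional fitting.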

[10] = biological target: Retinoic acid receptor alpha (Homo sapiens) (UniProt P10276); assay: ATG_DR5_RAR_CIS: Attagene CIS-FACTORIAL HepG2 Assay for human Retinoic Acid Receptor Alpha (RARE), DR5 submotif (AID 2282934); conditions: HepG2 Attagene cis-factorial RARE DR5 reporter, mRNA; actives raise or lower the signal;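 on AC50: reporter responds to endogenous RAR alpha beta and gamma in HepG2 not RARA alone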
Chain of Retinoic acid receptor alpha (Homo sapiens) (P10276 whole entry, looked up): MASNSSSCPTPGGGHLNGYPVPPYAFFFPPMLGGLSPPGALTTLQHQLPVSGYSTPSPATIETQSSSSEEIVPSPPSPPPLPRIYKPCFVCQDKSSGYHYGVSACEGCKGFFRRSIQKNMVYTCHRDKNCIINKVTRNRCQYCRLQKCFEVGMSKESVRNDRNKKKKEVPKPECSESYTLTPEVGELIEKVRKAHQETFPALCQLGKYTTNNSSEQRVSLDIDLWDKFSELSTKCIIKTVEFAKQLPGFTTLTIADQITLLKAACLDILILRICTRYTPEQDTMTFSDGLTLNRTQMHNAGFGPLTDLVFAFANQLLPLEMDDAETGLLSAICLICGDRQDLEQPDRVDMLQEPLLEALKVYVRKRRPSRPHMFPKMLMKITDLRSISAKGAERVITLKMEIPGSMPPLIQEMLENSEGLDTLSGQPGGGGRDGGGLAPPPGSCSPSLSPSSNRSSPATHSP
In short: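 After 24 h of chemical exposure, transiently transfected HepG2 cells were lysed for total RNA; the DR5-regulated reporter transcript was quantified via RT-PCR and capillary electrophoresis, with activity fitted bidirectionally against DMSO.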

[11] = biological target: Transcription factor E2F1 (Homo sapiens) (UniProt Q01094); assay: ATG_E2F_CIS: Attagene CIS-FACTORIAL HepG2 Assay for human E2F Transcription Factor 1 (AID 2282935); conditions: HepG2 Attagene cis-reporter, E2F reporter RNA transcripts; actives raise or lower the signal
Chain of Transcription factor E2F1 (Homo sapiens) (Q01094 whole entry, looked up): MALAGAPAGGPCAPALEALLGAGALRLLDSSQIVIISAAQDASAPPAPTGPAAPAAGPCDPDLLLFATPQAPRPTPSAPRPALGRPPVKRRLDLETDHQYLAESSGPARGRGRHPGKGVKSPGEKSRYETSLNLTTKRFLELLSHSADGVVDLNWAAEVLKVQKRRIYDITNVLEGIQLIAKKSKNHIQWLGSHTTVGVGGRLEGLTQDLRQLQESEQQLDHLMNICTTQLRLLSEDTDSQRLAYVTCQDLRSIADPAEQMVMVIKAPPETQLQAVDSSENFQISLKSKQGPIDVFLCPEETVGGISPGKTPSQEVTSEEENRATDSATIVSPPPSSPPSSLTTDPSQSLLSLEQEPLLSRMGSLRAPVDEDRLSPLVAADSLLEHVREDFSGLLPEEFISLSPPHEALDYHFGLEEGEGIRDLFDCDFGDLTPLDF
In short: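 Transient MRTU transfection of HepG2; 24 h compound exposure; RNA → oligo(dT) RT → PCR → FAM label → HpaI cut → CE fluorescence. Gain/loss of signal fit against DMSO.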

[12] = ATG_M_61_CIS: Attagene CIS-FACTORIAL HepG2 Assay for M61 Transcription Factor (Internal Marker) (AID 2282937); conditions: HepG2 Attagene CIS-FACTORIAL M61 internal marker reporter; actives raise or lower the signal
In short: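 Using transiently transfected HepG2 liver cells, reporter transcript levels were assessed 24 h post-dosing by RT-PCR and capillary electrophoresis. Changes in either direction were fitted relative to DMSO controls.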

[13] = ATG_EGR_CIS: Attagene CIS-FACTORIAL HepG2 Assay for human Early Growth Response 1 (EGR1) (AID 2282938); conditions: HepG2 Attagene CIS-FACTORIAL EGR reporter mRNA; actives raise or lower the signal
In short: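 Fluorescent capillary-electrophoresis signal of reporter cDNA fragments serves as read-out. HepG2 cells bear transiently transfected cis-promoter reporter units and are exposed 24 h; gain- or loss-of-signal is fitted against DMSO.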

[14] = ATG_Ets_CIS: Attagene CIS-FACTORIAL HepG2 Assay for human Erythroblast Transformation Specific (ETS) (AID 2282941); conditions: HepG2 ETS cis-reporter transcription, actives raise or lower the signal
In short: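 Bidirectional fit versus DMSO of reporter mRNA signal, detected by RT-PCR and capillary electrophoresis in HepG2 cells transiently transfected with cis-element reporters and dosed 24 h.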

[15] = biological target: Hepatocyte nuclear factor 3-beta (Homo sapiens) (UniProt Q9Y261); assay: ATG_FoxA2_CIS: Attagene CIS-FACTORIAL HepG2 Assay for human Forkhead box A2 (FOXA2) (AID 2282942); conditions: HepG2 cis-reporter transcription factor activity, 24 h; actives raise or lower the signal
Chain of Hepatocyte nuclear factor 3-beta (Homo sapiens) (Q9Y261 whole entry, looked up, the tested form may be a part): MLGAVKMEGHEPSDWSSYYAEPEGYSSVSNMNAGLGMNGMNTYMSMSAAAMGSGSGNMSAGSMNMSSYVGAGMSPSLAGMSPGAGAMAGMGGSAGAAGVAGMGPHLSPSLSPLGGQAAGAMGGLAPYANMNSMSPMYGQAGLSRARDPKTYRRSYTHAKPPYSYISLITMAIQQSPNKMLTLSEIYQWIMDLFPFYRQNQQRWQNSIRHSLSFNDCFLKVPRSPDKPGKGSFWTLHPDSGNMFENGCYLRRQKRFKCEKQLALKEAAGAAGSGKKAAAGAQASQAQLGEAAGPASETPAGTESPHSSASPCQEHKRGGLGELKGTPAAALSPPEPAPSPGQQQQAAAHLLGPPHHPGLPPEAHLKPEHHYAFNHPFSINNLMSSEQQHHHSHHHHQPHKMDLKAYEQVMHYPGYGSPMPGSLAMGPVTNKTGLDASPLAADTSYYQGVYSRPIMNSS
In short: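 Fluorescence signal of reporter cDNA fragments, separated by capillary electrophoresis, reflects endogenous transcription factor activity in transfected HepG2 after 24 h. Both increases and decreases fitted against DMSO.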

[16] = ATG_FoxO_CIS: Attagene CIS-FACTORIAL HepG2 Assay for human Forkhead box O (FoxO) (AID 2282943); conditions: HepG2 Attagene cis-reporter, FoxO element, mRNA; actives raise or lower the signal
In short: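 Transfected HepG2 reporter cells exposed to test chemical for 24 h; reporter RNA measured by reverse transcription, PCR and fluorescent capillary electrophoresis; curves fitted for increases and decreases against DMSO.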

[17] = ATG_GATA_CIS: Attagene CIS-FACTORIAL HepG2 Assay for human GATA Binding Protein (AID 2282944); conditions: HepG2 GATA cis-element reporter, Attagene multiplex mRNA; actives raise or lower the signal
In short: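 Cells: HepG2, transiently transfected with cis-regulated reporter transcription units. Exposure: 24 h. Detection: RT-PCR plus capillary electrophoresis of FAM-labeled fragments. Analysis: bidirectional, DMSO as baseline.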

[18] = ATG_M_19_CIS: Attagene CIS-FACTORIAL HepG2 Assay for M19 Transcription Factor (Internal Marker) (AID 2282939); conditions: HepG2 Attagene CIS-FACTORIAL M19 internal marker reporter; actives raise or lower the signal
In short: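 HepG2, MRTU transient transfection, 24 h dosing. Total RNA → RT-PCR → 6-FAM primer extension → HpaI digest → CE fluorescence. Bidirectional curve fit, DMSO negative control.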

[19] = ATG_ERE_CIS: Attagene CIS-FACTORIAL HepG2 Assay for Estrogen Response Element (ERE) (AID 2282940); conditions: HepG2 ERE cis-reporter, Attagene RNA transcript; actives raise or lower the signal
In short: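 After a 24 h chemical treatment, RNA from reporter-transfected HepG2 cells is reverse-transcribed, PCR-amplified and fluorescently labelled. Fragments separated by capillary electrophoresis give reporter signal; DMSO serves as negative control.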

[20] = ATG_E_Box_CIS: Attagene CIS-FACTORIAL HepG2 Assay for human Enhancer Box (E-box) (AID 2282936); conditions: HepG2 E-box cis-reporter transcription, actives raise or lower the signal
In short: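 Transiently transfected HepG2, endogenous TF-driven reporters, 24 h dosing. Readout: RT-PCR plus capillary electrophoresis of fluorescent reporter fragments. Gain or loss of signal fitted bidirectionally against DMSO baseline.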

NC(=O)Nc1ccccc1
outcome [1]: inactive | outcome [2]: inactive | outcome [3]: inactive | outcome [4]: inactive | outcome [5]: inactive | outcome [6]: inactive | outcome [7]: inactive | outcome [8]: inactive | outcome [9]: inactive | outcome [10]: inactive | outcome [11]: inactive | outcome [12]: inactive | outcome [13]: inactive | outcome [14]: inactive | outcome [15]: inactive | outcome [16]: inactive | outcome [17]: inactive

CC(C)(CO)C(O)C(=O)NCCCO (stereo not drawn)
outcome [1]: inactive | outcome [2]: inactive | outcome [3]: inactive | outcome [4]: inactive | outcome [5]: inactive | outcome [6]: inactive | outcome [7]: inactive | outcome [8]: inactive | outcome [9]: inactive | outcome [10]: inactive | outcome [11]: inactive | outcome [12]: inactive | outcome [13]: inactive | outcome [18]: inactive | outcome [19]: inactive | outcome [14]: inactive | outcome [15]: inactive | outcome [16]: inactive | outcome [17]: inactive

CCOC(=O)C1=NN(c2ccc(Cl)cc2Cl)C(C)(C(=O)OCC)C1 (stereo not drawn)
outcome [1]: inactive | outcome [2]: inactive | outcome [3]: inactive | outcome [4]: inactive | outcome [5]: inactive | outcome [6]: inactive | AC50 [7]: 164 µM (active) | outcome [8]: inactive | outcome [9]: inactive | outcome [10]: inactive | outcome [11]: inactive | outcome [20]: inactive | outcome [12]: inactive | outcome [13]: inactive | outcome [19]: inactive | outcome [14]: inactive | outcome [15]: inactive | outcome [16]: inactive | outcome [17]: inactive

CC(C)CO
outcome [1]: inactive | outcome [2]: inactive | outcome [3]: inactive | outcome [4]: inactive | outcome [5]: inactive | outcome [6]: inactive | outcome [7]: inactive | outcome [8]: inactive | outcome [9]: inactive | outcome [10]: inactive | outcome [12]: inactive | outcome [13]: inactive | outcome [18]: inactive | outcome [19]: inactive | outcome [14]: inactive | outcome [16]: inactive | outcome [17]: inactive

O=S(=O)(O)c1ccc(N=Nc2c(O)ccc3ccccc23)cc1
outcome [1]: inactive | outcome [2]: inactive | outcome [3]: inactive | outcome [4]: inactive | outcome [5]: inactive | AC50 [6]: 1.3 µM (active) | outcome [7]: inactive | outcome [8]: inactive | outcome [9]: inactive | outcome [10]: inactive | outcome [20]: inactive | outcome [12]: inactive | outcome [18]: inactive | AC50 [19]: 33.5 µM (active) | outcome [14]: inactive | AC50 [15]: 7.83 µM (active) | outcome [16]: inactive

CC1=CP(=O)(c2ccccc2)CC1 (stereo not drawn)
outcome [1]: inactive | outcome [2]: inactive | outcome [3]: inactive | outcome [4]: inactive | outcome [5]: inactive | outcome [6]: inactive | outcome [7]: inactive | outcome [8]: inactive | outcome [9]: inactive | outcome [10]: inactive | outcome [11]: inactive | outcome [20]: inactive | outcome [12]: inactive | outcome [14]: inactive | outcome [15]: inactive | outcome [16]: inactive | outcome [17]: inactive

c1ccc2sc(SSN3CCOCC3)nc2c1
outcome [1]: inactive | AC50 [2]: 146 µM (active) | outcome [3]: inactive | AC50 [4]: 64 µM (active) | AC50 [5]: 100 µM (active) | AC50 [6]: 3.45 µM (active) | AC50 [7]: 43.2 µM (active) | AC50 [8]: 64.8 µM (active) | outcome [9]: inactive | AC50 [10]: 170 µM (active) | outcome [11]: inactive | outcome [20]: inactive | outcome [12]: inactive | AC50 [13]: 100 µM (active) | outcome [14]: inactive | outcome [15]: inactive | AC50 [16]: 158 µM (active) | outcome [17]: inactive

Cn1cccc1
outcome [1]: inactive | outcome [2]: inactive | outcome [3]: inactive | outcome [4]: inactive | outcome [5]: inactive | outcome [6]: inactive | AC50 [7]: 26.4 µM (active) | outcome [8]: inactive | outcome [9]: inactive | outcome [10]: inactive | outcome [20]: inactive | outcome [12]: inactive | outcome [13]: inactive | outcome [18]: inactive | outcome [19]: inactive | outcome [14]: inactive | outcome [15]: inactive | outcome [16]: inactive | outcome [17]: inactive
